The panel holds about 79,000 compounds, 15% with a hit somewhere; the sample as a whole holds those more often. The source made the active and inactive calls. Rule as the data show it: active = growth inhibition above about 70%; inactive = the rest.

The test in a line: NCI Yeast Anticancer Drug Screen. Data for the sgs1 mgt1 strain (AID 161).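 Also: 0% = growth of cultures given vehicle only.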 The conditions noted are these: S. cerevisiae sgs1 mgt1 strain, at 50.0 µM, active compounds read high. The method, then:
Growth inhibition of yeast strains with defined genetic alterations is measured as a screen for potential anti-cancer activity. Selected strains with alterations in DNA damage repair or cell cycle control were exposed to compounds and growth inhibition was measured relative to vehicle treated controls. The strain used in this assay is sgs1 mgt1
For the compound `O=C(Nc1c(Cl)cc(Cl)cc1Cl)ON=C1CCCCC1`, the growth inhibition is 11.1% (inactive). Next, `O=[N+]([O-])c1c(O)c(CNCCCO)cc(CNCCCO)c1O`: 18.9% (inactive); `CC(C)(CC(=O)O)CC(=O)O`: 0% (inactive); `CC1(C)CCC(C)(C)NC(=S)N1`: 21.2% (inactive). In the case of `CC1CN(CCO)CC(C)O1` (stereo not given) it was 4.05% (inactive); in that of `C=CCc1cc(OC)c(O)c(OC)c1`, -14.2% (inactive); in that of `CC(=O)O[C@H]1CC[C@]2(C)C3=C(C(=O)C[C@H]2C1(C)C)[C@]1(C)CC[C@H]([C@H](C)CCC(=O)O)[C@@]1(C)CC3=O`, 33.2% (inactive). Next, `C=C1C(=O)C2CCC1C2` (stereo not given): 23.8% (inactive); `C[n+]1cc2cc3c(cc2c2ccccc21)OCO3`: 30% (inactive); `COC1(OC)C2(Cl)C(Cl)=C(Cl)C1(Cl)C1COCC12` (stereo not given): -40.2% (inactive). On to `CCCCCC#CC(=O)O`, for which the growth inhibition is -8.05% (inactive). Next, `O=C1C=Cc2ccccc2/C1=C/c1[nH]c(=O)[nH]c1O`: -9.7% (inactive). In the case of `CC(C)(C)NCCC(O)c1cc(C(F)(F)F)nc2c(C(F)(F)F)cccc12` (stereo not given) it was -22.4% (inactive); in that of `Nc1nc(N)nc(N2CCCCC2)n1`, -16.4% (inactive). Regarding `Cc1ccc(/C=N/NC(N)=S)s1`, the growth inhibition was 49.1% (inactive). As to `Nc1cc(F)ccc1[N+](=O)[O-]`, the growth inhibition is -18.1% (inactive). Regarding `CCOc1ccc(C(=O)O)cc1`, the growth inhibition is -1.65% (inactive). Next, `O=C(O)Cc1ccccn1`: -1.75% (inactive); `CCCC(=O)CC(=O)c1ccccc1`: -3.75% (inactive); `NC(=O)N1CCOCC1`: -12.9% (inactive). In the case of `CC(=O)c1cccs1` it was 15.1% (inactive).

On to `C/C(=N\N=C(/C)c1cccc([N+](=O)[O-])c1)c1cccc([N+](=O)[O-])c1`, for which the growth inhibition is 17.5% (inactive).

For `Cc1cc(Cc2ccccc2)c(O)c(Cc2ccccc2)c1`, the growth inhibition is 32% (inactive).

As to `NNC(=O)N/N=C1\C(=O)N(c2nccs2)C(=O)C(=O)C1c1nc2ccccc2s1` (stereo not given), the growth inhibition is -33% (inactive).

As to `NC(=S)N/N=C/c1ccc(OC(=O)COc2ccccc2)cn1`, the growth inhibition was 14.3% (inactive). Next, `Cc1cc(C(=O)NN)c(C#N)c(=O)[nH]1`: -2.15% (inactive); `CCOC(=O)CNC`: -12.7% (inactive); `CC(=O)[C@@]1(O)CC[C@H]2[C@@H]3CC[C@@H]4CC(=O)CC[C@]4(C)[C@H]3[C@@H](O)C[C@@]21C`: -3% (inactive).

Consider `Cc1[nH]c(=S)[nH]c(=O)c1C`, for which the growth inhibition is -35.6% (inactive). Next, `CC(=O)c1cccc(NS(=O)(=O)c2ccc(C)cc2)c1`: -18.1% (inactive); `C=CCNC(=S)N/C=C(/C(=O)c1ccccc1)c1ccccc1`: -45.2% (inactive); `Nc1nnc2cc(F)ccc2n1`: -5.9% (inactive). Next, `O=c1n(CC2CO2)c(=O)n(CC2CO2)n1CC1CO1` (stereo not given): 1.05% (inactive); `COc1ccc(C2CC(c3ccccc3)=Nc3ccccc3S2)cc1` (stereo not given): 16% (inactive); `O=C1C=C[C@H](O)[C@@]2(CO)O[C@@H]12`: -14.5% (inactive).

Regarding `CCC(=O)C1C(=O)c2ccccc2C1=O`, the growth inhibition is -17.5% (inactive). In the case of `CCCCCCCCCCCCCCCCCC(=O)NCCNC(=O)CCCCCCCCCCCCCCCCC` it was -1.15% (inactive); in that of `COC1=C(OC)C(=O)C(SC/C=C(\C)CCCC(C)CCCC(C)CCCC(C)C)=CC1=O` (stereo not given), -43.5% (inactive).

With `N#Cc1ccc2nc[nH]c2c1`, the growth inhibition was -13% (inactive). Next, `Nc1ncnc2c1ncn2C1OC(CO)C2OC21` (stereo not given): 2.05% (inactive).

The values are drawn from PubChem BioAssay (NCI).
